We go through 39 compounds from PubChem BioAssay AID720517 (National Center for Advancing Translational Sciences (NCATS), 2013).

Records with an inconclusive call do not appear. Unmarked numbers belong to inactive results. The call rests on the fitted dose curve; in most records, active means well fitted activation curve with a large enough effect; inconclusive means small, poorly fitted or top-dose-only effect; inactive means flat fitted curve, though single readings scatter.

This experiment can be described thus: qHTS for Inhibitors of Cell Surface uPA Generation: FP59 Counterscreen for Cherry-picked Compounds. Further: 0% is about no effect. To be noted: FP59 anthrax toxin cytotoxicity counterscreen, cells; series mostly up to 115 µM; activity (protection from FP59): at the top concentration. In general terms: qHTS replaces the single test concentration by a dilution series.
On to `COc1ccc(C(=O)N2CCN(c3ccc(C(C)=O)cc3)CC2)cc1S(=O)(=O)N1CCCC1`, for which the “activity (protection from FP59)” value was -1.46%.

As to `O=[N+]([O-])c1ccc(C[n+]2cccc(O)c2)cc1`, the “activity (protection from FP59)” value is -1.21%.

`O=C(COc1ccccc1F)NCC(c1ccc(F)cc1)N1CCOCC1` (centres undefined): the “activity (protection from FP59)” value is -1.3%.

As for `Cc1cc(C)c(NC(=O)Cn2nnc(C(=O)NCc3ccc4c(c3)OCO4)c2N)c(C)c1`, the “activity (protection from FP59)” value was 0.198%.

For the compound `CSc1ccccc1OCc1cc(C(=O)NCCCn2nc(C)cc2C)no1`, the “activity (protection from FP59)” value was -1.14%.

Regarding `COc1ccc(CCNC(=O)Cn2c(=O)n(-c3cc(F)ccc3F)c(=O)c3sccc32)cc1OC`, the “activity (protection from FP59)” value is -1.16%.

Consider `Cc1ccccc1C(=O)NCC(=O)Nc1ccc(C)c(S(=O)(=O)N2CCCCCC2)c1`, for which the “activity (protection from FP59)” value is -1.2%.

As for `Clc1ccc(-c2nc3ccccn3c2CN2CCSCC2)cc1`, the “activity (protection from FP59)” value was 1.45%.

As to `COCCCN1CC23C=CC(O2)C(C(=O)O)C3C1=O` (centres undefined), the “activity (protection from FP59)” value was -1.37%.

`Cc1oc(-c2ccccc2F)nc1CS(=O)(=O)CC(=O)NC1CCCC(C)C1C` (centres undefined): the “activity (protection from FP59)” value is 3.16%.

Take `COc1cc(N/C(N)=N/c2nc(C)cc(C)n2)cc(OC)c1`: the “activity (protection from FP59)” value was -1.6%.

With `O=C(CCS(=O)(=O)c1ccc2c(c1)NC(=O)CS2)NCc1cccs1`, the “activity (protection from FP59)” value was -0.809%.

In the case of `C=CCn1c(SCCN2C(=O)c3ccccc3C2=O)nc2scc(-c3ccc(F)cc3)c2c1=O`, the “activity (protection from FP59)” value was -1.32%.

For the compound `Cc1ccc(Cl)c(N/C=C/C(=O)c2ccccc2)c1`, the “activity (protection from FP59)” value was -1.59%.

On to `CC(NC(=O)C1CCC(C(=O)NC(C)c2ccccc2)CC1)c1ccccc1` (centres undefined), for which the “activity (protection from FP59)” value is -1.03%.

Turning to `c1ccc(C2[C@H]3CN(Cc4cccnc4)[C@H](c4ccccc4)C34CC2(c2ccccc2)C4)cc1` (some centres undefined), the “activity (protection from FP59)” value is 11.2%.

On to `Cn1c(SCC(=O)NCCc2ccccc2)ncc(C(=O)Nc2ccc(F)cc2)c1=O`, for which the “activity (protection from FP59)” value was -1.23%.

Take `COc1cc(/C=N/NC(=O)Cc2csc(C)n2)ccc1OCC(C)C`: the “activity (protection from FP59)” value is -1.19%.

`C=CCn1c(C)cc(C(=O)COC(=O)/C=C/c2cccc(OC)c2)c1C`: the “activity (protection from FP59)” value is -0.999%.

In the case of `Cc1ccc2cccc(OCCCOc3ccccc3CO)c2n1`, the “activity (protection from FP59)” value was -1.48%.

For `CCc1ccc(S(=O)(=O)NCCc2cn3cccc(C)c3n2)s1`, the “activity (protection from FP59)” value is -1.48%.

Turning to `CCS(=O)(=O)N1CCC(C(=O)NCc2ccc(OC)cc2OC)CC1`, the “activity (protection from FP59)” value was -1.36%.

As to `Cc1cc(C)n(-c2cc(C(=O)O)cc(C(=O)O)c2)n1`, the “activity (protection from FP59)” value is -1.29%.

For `Cc1ccc(N2C(=O)c3ccccc3C2(O)c2ccccc2)cc1` (centres undefined), the “activity (protection from FP59)” value is -1.32%.

With `COc1cc(C2/C(=C(\O)c3ccc4c(c3)CC(C)O4)C(=O)C(=O)N2CC2CCCO2)cc(OC)c1OC` (centres undefined), the “activity (protection from FP59)” value is -1.41%.

As for `NC(=O)CC(NC(=O)Cc1cccc2ccccc12)c1ccc(N2CCN(c3ccccc3)CC2)c([N+](=O)[O-])c1` (centres undefined), the “activity (protection from FP59)” value was -0.718%.

With `COc1ccc(NC(=O)/C(N=Nc2cc(S(=O)(=O)Nc3ccc(OC)cc3)ccc2OC)=C(\C)O)cc1`, the “activity (protection from FP59)” value is -1.19%.

Regarding `Cc1cc(=O)[nH]c(=S)[nH]1`, the “activity (protection from FP59)” value was -1.48%.

For the compound `CCC(=O)N(Cc1cc2ccc(C)cc2[nH]c1=O)c1ccccc1OC`, the “activity (protection from FP59)” value was -1.32%.

With `Oc1c(N=NC(=S)Nc2ccccc2F)c2ccccc2n1Cc1ccccc1Cl`, the “activity (protection from FP59)” value is -0.572%.

For `CC1=C(C(=O)OCc2ccccc2)C(c2cccc([N+](=O)[O-])c2)NC(=O)N1` (centres undefined), the “activity (protection from FP59)” value is -0.959%.

As to `COc1cccc(C(=O)NCc2ccc3[nH]c(C)cc3c2)c1`, the “activity (protection from FP59)” value was -1.38%.

Regarding `C[C@H](CO)N1C[C@H](C)[C@H](CN(C)S(=O)(=O)c2cn(C)cn2)Oc2ccc(NC(=O)Nc3ccc(C(F)(F)F)cc3)cc2CC1=O`, the “activity (protection from FP59)” value is -1.57%.

As for `CCCN1CCN(C(=O)CCCn2c(C)c3cnn(-c4ccccc4)c(=O)c3c2C)CC1`, the “activity (protection from FP59)” value is -1.38%.

As to `O=C(N/C(=C\c1cccc([N+](=O)[O-])c1)C(=O)N1CCOCC1)c1ccc([N+](=O)[O-])cc1`, the “activity (protection from FP59)” value is -0.98%.

Take `Cc1ccc(N2C(=O)CC(N3CCN/C3=C3\CC/C(=C\c4ccccc4)C3=O)C2=O)cc1` (centres undefined): the “activity (protection from FP59)” value is -1.33%.

For `CCN1CCN(Cc2ccc(NC(=O)c3cc(NC(=O)c4cncc(-c5cccs5)c4)cc(OC)c3)cc2C(F)(F)F)CC1`, the “activity (protection from FP59)” value is 0.284%.

Take `COc1ccc(NC(=O)c2cccnc2N2CCOCC2)cc1`: the “activity (protection from FP59)” value is -1.54%.

As for `CSc1nc(-c2ccccc2)nc(C(Cl)Cl)n1`, the “activity (protection from FP59)” value was -1.15%.
